From PubChem
Shown are actives, neighbours in structure and some others; about 6% of the full set was active somewhere.
PLK1 PBD block = PLK1 (human) polo-box domain binding inhibition; Potency, µM, inactives show max response, negative = inhibition, most hits filed as inhibitors; Plk1 PBD binding of FITC phosphopeptide, fluorescence polarization; P53350; AID 720504; 2.8% of 360,000 active; also: potency is read from the fitted curve at half-maximal effect; series mostly up to about 57 µM; nearly all actives have a fitted effect of over 65% in size
Target sequence (P53350 whole entry, looked up, the tested form may be a part): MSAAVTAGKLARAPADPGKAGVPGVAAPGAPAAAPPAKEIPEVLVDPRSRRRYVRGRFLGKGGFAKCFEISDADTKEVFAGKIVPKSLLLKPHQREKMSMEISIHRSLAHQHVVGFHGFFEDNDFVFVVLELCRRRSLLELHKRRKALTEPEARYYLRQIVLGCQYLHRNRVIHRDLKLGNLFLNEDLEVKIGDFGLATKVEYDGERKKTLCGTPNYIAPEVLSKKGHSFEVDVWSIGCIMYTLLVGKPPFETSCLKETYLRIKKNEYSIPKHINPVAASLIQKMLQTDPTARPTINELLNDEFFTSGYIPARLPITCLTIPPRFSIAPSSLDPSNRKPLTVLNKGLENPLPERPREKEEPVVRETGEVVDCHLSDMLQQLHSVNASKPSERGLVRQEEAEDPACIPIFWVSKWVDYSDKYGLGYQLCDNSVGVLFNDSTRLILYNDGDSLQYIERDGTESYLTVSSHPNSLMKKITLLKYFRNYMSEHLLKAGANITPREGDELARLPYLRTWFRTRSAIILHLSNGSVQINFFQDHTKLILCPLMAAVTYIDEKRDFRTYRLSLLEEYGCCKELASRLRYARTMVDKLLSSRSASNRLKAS
Tau fibril FP = blocks human tau fibril formation measured by polarization. P10636. K18 P301L tau heparin fibrillization, Alexa594 FP, 6 h. Potency, µM (series often up to 57.7 µM), for the others: at the top dose activity, negative = inhibition, usual class: inhibitors. 0.39% of 280,000 active. AID 1468; also: potency is read from the fitted curve at half-maximal effect; nearly all actives have a fitted effect of over 55% in size
Target sequence (P10636 561-689 P618L limits assumed): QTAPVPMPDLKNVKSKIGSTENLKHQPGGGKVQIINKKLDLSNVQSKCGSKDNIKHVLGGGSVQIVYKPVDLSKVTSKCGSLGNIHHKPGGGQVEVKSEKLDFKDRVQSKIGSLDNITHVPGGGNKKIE
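Steps: dispense K18 P301L tau (15 uM plus 0.24 uM Alexa 594 tracer, final) in pH 7 sodium acetate; add compound; add heparin (20 uM final); incubate 6 hr, 37 C; add ThT (30 uM final); after 1 hr ambient, read FP.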
VDR inhibitor = inhibitors of human vitamin D receptor; P11473; VDR-SRC2-3 peptide fluorescence polarization, 2 h; Potency, µM, inactives show max response, negative = inhibition, most hits filed as inhibitors; 0.93% of 400,000 active; AID 504847; also: potency is read from the fitted curve at half-maximal effect
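Two reagent solutions held at 4 deg C in the dark were dispensed, compounds pinned at 23 nl, and the mixture incubated 2 h at room temperature. Read-out: fluorescence polarization of VDR–SRC2-3 peptide binding.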
Tau ThT inhib = inhibitors of human tau fibril formation, thioflavin T binding; recombinant tau K18 P301L, heparin-induced fibrillization, ThT fluorescence; AID 1460; P10636; 2.1% of 270,000 active; Potency, µM (titrated, usually from 57.4 µM), for the others: top-dose activity, negative = inhibition, actives largely listed as inhibitors; also: potency is read from the fitted curve at half-maximal effect; nearly all actives have a fitted effect of over 55% in size
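Heparin-induced fibrillization of the P301L-mutant K18 repeat-domain fragment of human tau was followed by ThT binding in quantitative high-throughput format.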
Sfp PPTase inh = blocks B. subtilis Sfp PPTase activity. 3.5% of 310,000 active. Potency, µM, for the others: largest response in the series, negative = inhibition, most hits filed as inhibitors. Biochemical Sfp PPTase activity, qHTS;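 also: the enzyme is Sfp with the accession as filed and its product quenches rhodamine fluorescence; potency is read from the fitted curve at half-maximal effect; 0% = enzyme reaction without inhibitor and -100% = no enzyme wells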
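Fluorescence-quenching assay with 15 nM Sfp, 5 uM rhodamine-CoA and 12.5 uM BHQ-2-labelled ybbR peptide in pH 7.6 Hepes/MgCl2 buffer. Enzyme was pre-incubated with compound for 15 min at room temperature. Rate was taken from the 30-min fluorescence change (525/598 nm).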
Tau fluor cs = counter-screen for tau fibril formation inhibitors; tau K18 P301L Alexa594 fluorescence, heparin fibrillization; Potency, µM (series often up to 57.7 µM), for the others: at the top dose activity change, negative = decrease; 0.93% of 280,000 active; also: potency is read from the fitted curve at half-maximal effect; nearly all actives have a fitted effect of over 55% in size
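Human tau K18 P301L (15 uM unlabeled, 0.24 uM Alexa 594-labeled) in 100 mM sodium acetate pH 7 with 20 uM heparin, 6 hr at 37 C. ThT 30 uM added, 1 hr ambient; Alexa 594 FP and total fluorescence read at 555/632 nm.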
Sfp inh conf = Sfp phosphopantetheinyl transferase inhibition, confirmation; Sfp PPTase enzymatic assay, qHTS titration; 79% of 380 active; Potency, µM (titrated, usually from 114 µM), inactives show top-dose activity change, negative = inhibition, usual class: inhibitors; shares compounds with Sfp PPTase inh; AID 2701;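 also: potency is read from the fitted curve at half-maximal effect; plate controls were uninhibited Sfp reaction for no effect and no enzyme control for full effect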
Sfp gel assay = Blocks Sfp PPTase activity, gel read-out; shares compounds with Sfp PPTase inh; purified Sfp, gel-based phosphopantetheinylation read-out; Potency, µM, usual class: inhibitors; 20% of 210 active; AID 2707;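 active = potency below 100 µM; inconclusive = dose-dependent response but potency above 100 µM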;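 also: band intensities scaled against SCH202676 control wells before curve fitting; potency is an IC50 for inhibitors of Sfp transfer activity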
* = called active by the depositor; [ ] = another dose, or the depositor's remark. Unless noted, calls follow the shape of the dose curve; as a rule, active = well fitted curve in the direction sought with a large enough effect; inconclusive = small, poorly fitted or top-dose-only effect, or another doubt; inactive = no such curve, though single readings can be large; an effect the other way counts as inactive or inconclusive. Unless noted, % is scaled to controls: 0 for no effect and ±100 for the full control effect.

Results for COC(=O)c1[nH]c2ccccc2c1NC(=O)Oc1ccccc1 ?
PLK1 PBD block: inconclusive; Tau fibril FP: -2%; VDR inhibitor: 7%; Tau ThT inhib: inconclusive; Sfp PPTase inh: 11µM*; Tau fluor cs: -14%; Sfp inh conf: inconclusive

Results for CCN(CC)S(=O)(=O)c1ccc(N/N=C(\C)c2ccc3c(c2)OCO3)c([N+](=O)[O-])c1 ?
PLK1 PBD block: -9%; Tau fibril FP: 3%; VDR inhibitor: -29%; Tau ThT inhib: -10%; Sfp PPTase inh: 4%; Tau fluor cs: -21%

Results for CCCN1CCN(CC2=C(C(=O)OCC)C(c3ccc(Cl)cc3)NC(=O)N2)CC1 (stereo not given) ?
Tau fibril FP: -3%; VDR inhibitor: -3%; Tau ThT inhib: -1%; Tau fluor cs: -5%

What do the screens show for `Cc1ccc(Nc2nc(-c3sc(NC(=O)c4ccco4)nc3C)cs2)cc1`?
PLK1 PBD block: -7%; Tau fibril FP: 12%; VDR inhibitor: -6%; Tau ThT inhib: 4µM*; Sfp PPTase inh: 16µM*; Tau fluor cs: inconclusive; Sfp inh conf: 53µM*; Sfp gel assay: inconclusive

Results for COc1cccc(-c2nccc(NCCc3c[nH]c4ccc(OC)cc34)n2)c1 ?
VDR inhibitor: 0%; Sfp PPTase inh: -20%

What do the screens show for `ONc1cccnc1-n1nc(C(F)(F)F)cc1C(F)(F)F`?
Tau fibril FP: -19%; Tau ThT inhib: inconclusive; Sfp PPTase inh: 8.9µM*; Tau fluor cs: inconclusive; Sfp inh conf: 15µM*

Results for Cc1sc2nc(SCc3nc(-c4cccs4)no3)n(-c3ccccc3)c(=O)c2c1C ?
PLK1 PBD block: -2%; Tau fibril FP: 0%; VDR inhibitor: 5%; Tau ThT inhib: -1%; Sfp PPTase inh: 4µM*; Tau fluor cs: -12%; Sfp inh conf: 5.9µM*; Sfp gel assay: inactive

Results for Cc1ccc(S(=O)(=O)NCCCC(=O)N2CCC(C)CC2)cc1 ?
PLK1 PBD block: -2%; VDR inhibitor: -19%; Sfp PPTase inh: 5%

What do the screens show for `Cc1ccccc1CN1CC2=C(CCN(Cc3ccccc3)C2=O)N2CCN=C12`?
PLK1 PBD block: -8%

How did Cc1cc(O)c(C2=Nc3ccccc3SC(c3ccc(Cl)cc3)C2)c(=O)o1 (stereo not given) do in these assays?
PLK1 PBD block: -26%; Tau fibril FP: -14%; VDR inhibitor: inconclusive; Tau ThT inhib: inconclusive; Sfp PPTase inh: 14µM*; Tau fluor cs: -11%; Sfp inh conf: 53µM*; Sfp gel assay: inconclusive

How did CCCCS(=O)(=O)Nc1ccc(C)cn1 do in these assays?
PLK1 PBD block: 21µM*; Tau fibril FP: -17%; VDR inhibitor: inconclusive; Tau ThT inhib: inconclusive; Sfp PPTase inh: 40µM*; Tau fluor cs: -16%; Sfp inh conf: 47µM*; Sfp gel assay: inactive

What do the screens show for `S=C(NCC1CCCO1)N1CCN(c2ccccc2)CC1` (stereo not given)?
PLK1 PBD block: -13%; Tau fibril FP: -6%; VDR inhibitor: -7%; Tau ThT inhib: -8%; Sfp PPTase inh: -6%; Tau fluor cs: -5%

How did Cc1ccc(C(=O)C=Cc2cccc(C)c2)cc1 do in these assays?
PLK1 PBD block: -3%; VDR inhibitor: inconclusive

How did CCOC(=O)C(C#N)=C1CCN(Cc2ccccc2)CC1 do in these assays?
PLK1 PBD block: -16%; VDR inhibitor: -15%; Sfp PPTase inh: 11%

Results for Nc1cc(OCC(F)(F)F)cc([N+](=O)[O-])c1 ?
PLK1 PBD block: -3%; Tau fibril FP: 14%; VDR inhibitor: 3%; Tau ThT inhib: -9%; Sfp PPTase inh: -2%; Tau fluor cs: -1%

Results for COc1ccc(/C=C2\CN(Cc3ccccc3)C/C(=C\c3ccc(OC)c(O)c3)C2=O)cc1O ?
PLK1 PBD block: -16%; VDR inhibitor: inconclusive; Sfp PPTase inh: -18%

What do the screens show for `Cc1ccc(N=Cc2nc(-c3ccc(C)cc3)oc2O)cc1`?
PLK1 PBD block: 3%; Tau fibril FP: -9%; VDR inhibitor: -2%; Tau ThT inhib: inconclusive; Sfp PPTase inh: 0%; Tau fluor cs: -17%

What do the screens show for `c1cncc(-c2nc(-c3ccco3)cs2)c1`?
PLK1 PBD block: -16%; Tau fibril FP: inconclusive; VDR inhibitor: -14%; Tau ThT inhib: inconclusive; Sfp PPTase inh: 7.9µM*; Tau fluor cs: -21%; Sfp inh conf: 15µM*

Results for Clc1ccccc1CSc1nc2ccncc2[nH]1 ?
PLK1 PBD block: inconclusive; Tau fibril FP: -5%; VDR inhibitor: -14%; Tau ThT inhib: -5%; Sfp PPTase inh: 56µM*; Tau fluor cs: -6%; Sfp inh conf: inconclusive; Sfp gel assay: inconclusive

Results for CC(C)(C)NS(=O)(=O)c1ccc(Oc2ncc(C(F)(F)F)cc2Cl)cc1 ?
PLK1 PBD block: 7%; Tau fibril FP: 1%; VDR inhibitor: 4%; Tau ThT inhib: -23%; Sfp PPTase inh: 25µM*; Tau fluor cs: -21%; Sfp inh conf: 53µM*; Sfp gel assay: inactive

Results for S=C(Nc1ccccn1)c1ccccn1 ?
PLK1 PBD block: 27µM*; Tau fibril FP: -17%; VDR inhibitor: -3%; Tau ThT inhib: inconclusive; Sfp PPTase inh: 2.8µM*; Tau fluor cs: -19%; Sfp inh conf: 53µM*

Results for NC(=O)c1c(NC(=O)C2CCCO2)sc2c1CCCC2 (stereo not given) ?
PLK1 PBD block: 11µM*; Tau fibril FP: -1%; VDR inhibitor: -28%; Tau ThT inhib: 3%; Sfp PPTase inh: 1.3µM*; Tau fluor cs: 10%; Sfp inh conf: 13µM*

What do the screens show for `CCN1CCc2nc(N)sc2C1`?
PLK1 PBD block: 4.2µM*; Tau fibril FP: -6%; VDR inhibitor: 89µM*; Tau ThT inhib: -12%; Sfp PPTase inh: 11µM*; Tau fluor cs: -2%; Sfp inh conf: 12µM*; Sfp gel assay: inconclusive
